# D1 agonist – Allosteric Agonists of the Human D1 Dopamine Receptor: qHTS | HEK293 T-REx D1 cells, calcium flux, agonist mode | activation, % at 2 µM | D(1A) dopamine receptor (Homo sapiens), P21728 | actives 1% (n = 360,000) | AID 504660, 2011; note: 0% is about no effect
#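 Inducible HEK293 T-REx D1 cells, force-coupled to calcium signalling, were plated at 4000 cells/well with tetracycline and held overnight at 30 C. After no-wash calcium dye loading, compound-evoked calcium rise over 180 s flagged agonists.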
# TRHR PAM – qHTS for Small Molecule Agonists and Allosteric Enhancers of Human TRH Receptor: Primary Screen for Enhancers | actives 0.66% (n = 360,000) | enhancement, % at 2 µM | Thyrotropin-releasing hormone receptor (Homo sapiens), P34981 | TRHR cells, fluo-8 calcium fluorescence, EC20 TRH enhancement; in the data active = enhancement above about 30%; note: 0% is about no effect
# Target sequence (P34981 whole entry, looked up): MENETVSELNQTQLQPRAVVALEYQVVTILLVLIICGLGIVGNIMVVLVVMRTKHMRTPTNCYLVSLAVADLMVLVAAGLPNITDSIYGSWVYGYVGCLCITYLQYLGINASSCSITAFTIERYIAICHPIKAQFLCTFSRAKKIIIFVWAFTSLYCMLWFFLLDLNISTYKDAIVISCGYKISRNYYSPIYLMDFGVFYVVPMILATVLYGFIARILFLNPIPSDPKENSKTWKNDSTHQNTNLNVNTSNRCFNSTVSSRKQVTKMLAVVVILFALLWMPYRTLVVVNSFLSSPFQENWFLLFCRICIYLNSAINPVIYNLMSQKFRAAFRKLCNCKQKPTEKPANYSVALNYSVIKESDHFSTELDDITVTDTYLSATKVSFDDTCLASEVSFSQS
#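 Enhancer read-out: after compound pinning and an initial kinetic agonist-mode read, an EC20 of TRH (10 nM final) was injected and fluo-8 calcium signal (Ex 480/Em 530) followed at 1 s/cycle for 100 cycles in TRHR-expressing cells.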
# D1 potentiator – Potentiators of Human D1 Dopamine Receptor: qHTS; AID 504651, 2011; potentiation, % at 10 µM; D(1A) dopamine receptor (Homo sapiens), P21728; actives 0.036% (n = 360,000); HEK293 TREx D1 cells, calcium flux, dopamine EC20 potentiation; in the data active = potentiation above about 30%; note: 0% is about no effect
# D1 antagonist – Antagonist of Human D 1 Dopamine Receptor: qHTS | HEK293 TREx D1 cells, calcium flux, dopamine EC80; hits give low values | actives 3.2% (n = 360,000) | D(1A) dopamine receptor (Homo sapiens), P21728 | activity change, negative = inhibition, % at 10 µM; in the data active = activity change below about -30%; note: % is set by controls: 0 for no effect and ±100 for the full control effect
#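 Calcium flux readout: force-coupled, inducible Hek293 Trex D1 line, cells induced overnight at 30 C with tetracycline, dye-loaded 30–90 min at RT. Antagonism scored against EC80 dopamine challenge given 180 s after compound.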
# TRHR agonist – qHTS for Small Molecule Agonists and Allosteric Enhancers of Human TRH Receptor: Primary Screen for Agonists; TRHR cells, calcium flux fluo-8, FDSS agonist mode; AID 493084, 2011; actives 0.18% (n = 360,000); activation, % at 2 µM; note: 0% is about no effect
#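 TRHR-expressing cells, plated overnight in medium with 10% serum, were loaded with fluo-8 calcium dye at room temperature. After a 10 s baseline, library compound was pin-added and calcium release was recorded kinetically (ex 480/em 530) as agonist response.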
# * hit, by the source's call; . = no result given. This is a sample that favours compounds with a hit; in the whole collection about 4.7% have one here. Cut-off read from the data, not from the text of the source, unless noted: active = activation above about 30%; inactive = the rest.
SMILES,D1 agonist,TRHR PAM,D1 potentiator,D1 antagonist,TRHR agonist
O=C(CCn1c(=O)[nH]c2ccccc2c1=O)N1CCN(c2ccc(Cl)cc2)CC1,6,27,-4,-32*,-1
Cc1ccc2nc(CCl)[n+]([O-])c(-c3ccccc3)c2c1,3,5,-7,-38*,1
CCS(=O)(=O)N1CC(=O)N(c2ccccc2C)C(C)(C(=O)NC2CCCCC2)C1 (stereo not given),-2,0,6,-5,1
COc1ccc(C(=O)NC(=S)Nc2cccc(S(=O)(=O)N3CCOCC3)c2)cc1,9,-9,-7,9,0
O=C(c1ccccc1)N1N=C(c2ccccc2O)CC1c1ccccc1 (stereo not given),4,3,-7,3,0
NC(=O)CCCn1c(C(=O)c2cc(Cl)c(N)c(Cl)c2)c2ccc([N+](=O)[O-])cc2[n+]1[O-],0,-2,4,1,0
CCOc1ccc(N2C(=O)c3ccccc3C2=O)cc1,0,2,-5,-18,0
Cc1ccc2c(c1)-c1nc(-c3ccc(Cl)cc3)cc(-c3coc4ccccc4c3=O)c1CO2,-1,0,2,8,-3
CC(=O)Nc1ccc2nc(CN3CCN(CC(C)C)C(CCO)C3)ccc2c1 (stereo not given),2,-3,-3,-20,1
C[N+](C)(C)CC/C=C1/c2ccccc2CSc2ccccc21,1,6,-6,-8,-1
CNc1nc(N)nc(-c2cc(Cl)ccc2OC)n1,-1,0,0,-30*,0
COc1cc(CNC2CCCC2)cc(Cl)c1OCc1ccccc1Cl,25,-9,10,8,0
COC(=O)Cn1c(CN2CCC(Cc3ccccc3)CC2)nc2c1c(=O)n(C)c(=O)n2C,17,-2,-7,-36*,-1
COc1cccc(-n2c(=O)c3c(C)c(C)sc3n(Cc3ccccc3C#N)c2=O)c1,1,-7,1,7,0
Cc1cc(C)c(OCCOCCN2CCN(C)CC2)c(Cl)c1,-2,12,0,-7,0
Cc1[nH]c2ccccc2c1C(=O)CN1C(=O)C(=O)N(Cc2ccco2)C1=O,7,0,-3,-3,0
O=C(CN1CCN(Cc2ccccc2F)C1=O)NCCc1ccc(Cl)cc1,2,-2,.,-9,0
Cc1ccc(-c2cc(C(=O)N3CCCCC3)c3ccccc3n2)cc1C,35*,7,3,43,0
COc1ccc(Cc2nc(-c3ccc(-n4cccc4)cc3)no2)cc1,14,-1,-1,2,2
Cc1cc2c(s1)c1cnn(Cc3ccc(Cl)c(F)c3)c(=O)c1n2C,5,3,4,-2,0
CN(C)c1ccc(Nc2nc3ccccc3n3nnnc23)cc1,0,-1,2,-1,0
CCn1cc(C(=O)N2CCN(c3cccc(Cl)c3)CC2)c(=O)c2cc(S(=O)(=O)N3CCOCC3)ccc21,-1,0,-1,5,0
CN(CC(=O)Nc1ccc(N2CCOCC2)cc1)C(=O)CCCOc1ccc(Cl)cc1Cl,4,40*,-6,-6,0
COc1ccc(OC(C)C(=O)Nc2ccc([N+](=O)[O-])cc2)cc1 (stereo not given),23,20,-2,-44*,1
COc1ccc(N2CCN(CCCNC(=O)c3ccc4nc(CCc5ccccc5)oc4c3)CC2)cc1,35*,-6,-3,-31*,-1
SMILES,D1 agonist,TRHR PAM,D1 potentiator,D1 antagonist,TRHR agonist
Cc1ccc(C(C)C)c(OCc2nn(CC(=O)c3ccc(Cl)cc3)c3[n+]2CCCCC3)c1,26,-1,-1,6,-1
Cc1cc(C)nc(N/N=C/c2ccccc2)n1,-1,-5,-1,12,0
CCOc1ccc(CCNC(=O)c2cn(CC)c3ccc(S(=O)(=O)N4CCc5ccccc5C4)cc3c2=O)cc1OCC,0,-4,9,-47*,1
Cc1ccc(NC(=O)CSc2nc(-c3ccco3)cc(C(F)(F)F)n2)cc1C,4,1,-3,-12,1
Cc1ccc(C)n1-c1ncn[nH]1,3,30*,-12,-4,0
c1ccc(Sc2ncnc3c2oc2ccccc23)cc1,1,5,-5,-35*,0
CCOc1ccc(OCc2ccc(C(=O)OCc3ccccn3)o2)cc1,32*,1,-10,-23,0
CN(CC(=O)NCc1ccccc1)CC(=O)Nc1ccc(Cl)c(C(F)(F)F)c1,64*,5,.,13,2
O=c1oc2cc(O)ccc2cc1-c1nc(-c2ccc(Cl)c(Cl)c2)cs1,46*,2,3,7,19
Cc1cccn2c(=O)c3cc(C(=O)NC(C)(C)C)n(C)c3nc12,24,-7,-4,1,0
COc1ccc(-c2cc(C(=O)NCCc3ccccc3)c3c(-c4ccccc4)[nH]nc3n2)cc1,3,-1,-1,-40*,0
CC(Cc1cccs1)NC(=O)Nc1ccc([N+](=O)[O-])cc1 (stereo not given),24,0,-4,-35*,0
COc1cccc(NC(=O)/C(C#N)=C\c2cn(Cc3ccc(C)cc3)c3ccccc23)c1,9,-2,0,8,4
CCOC(=O)C1CCN(c2c(N3CCCC(C(=O)OCC)C3)c(=O)c2=O)CC1 (stereo not given),1,0,0,-14,0
CCOc1cc(/C=N/NC(=O)C(=O)NCc2cccnc2)ccc1O,-1,-1,-3,-35*,0
Fc1ccc(CSc2ccc(-c3ccco3)nn2)cc1,1,-2,-7,-85*,0
C=CCn1c(=O)/c(=C/c2ccc(O)cc2)s/c1=C(/C#N)c1nnc2n1CCCCC2,50*,-6,1,-1,30*
CCN1CCN(CCCNC(=O)c2cc3c(s2)-c2ccccc2OC3)CC1,0,-6,-13,41,0
CCC(C)N1C(=O)/C(=C/c2c(NCCCOC(C)C)nc3c(C)cccn3c2=O)SC1=S (stereo not given),81*,-6,-5,-6,34*
CC(C)CNC(=O)COC(=O)c1n[nH]c2ccccc12,2,0,4,-51*,0
CN(Cc1ccco1)c1ncnc2ccc(-c3ccoc3)cc12,-2,6,3,5,-1
O=S(=O)(NCc1ccccc1Cl)c1ccc(-n2cnnn2)cc1,2,9,3,-8,0
S=C(NCCc1c[nH]c2ccccc12)NC1CCCC1,7,-2,1,-39*,1
COc1cc(OC)c(NC(=O)Nc2sc3nc4n(c(=O)c3c2C)CCC(C)CC4)cc1Cl (stereo not given),0,-3,-6,-7,0
